Source: PubChem BioAssay (National Center for Advancing Translational Sciences (NCATS))
Cruzain inh noDet – blocks cruzain activity in detergent-free assay; purified cruzain, Z-FR-AMC fluorescence, no detergent; 2.3% of 200,000 active; AID 1476; Potency, µM, for the others: max response, negative = inhibition, actives largely listed as inhibitors; P25779;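 further: plate controls were enzyme without inhibitor for no effect and buffer without enzyme for full effect; nearly all actives have a fitted effect of over 40% in size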
Target sequence (P25779 123-467 limits assumed): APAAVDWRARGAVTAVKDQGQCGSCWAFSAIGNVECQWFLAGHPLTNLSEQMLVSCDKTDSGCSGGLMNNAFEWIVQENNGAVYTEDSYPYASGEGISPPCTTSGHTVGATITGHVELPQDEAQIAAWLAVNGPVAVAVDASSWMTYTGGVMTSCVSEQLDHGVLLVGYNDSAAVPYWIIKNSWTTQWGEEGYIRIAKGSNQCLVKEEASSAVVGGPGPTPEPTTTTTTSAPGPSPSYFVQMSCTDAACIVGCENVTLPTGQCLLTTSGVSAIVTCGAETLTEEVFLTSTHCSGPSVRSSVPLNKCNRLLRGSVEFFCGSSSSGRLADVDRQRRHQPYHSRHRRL
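Purified cruzain at 1.5 nM, pre-incubated 15 min with compound at room temperature in 100 mM sodium acetate pH 5.5, 5 mM DTT, 0.00005% Triton X-100. Reaction started with 2 uM Z-FR-AMC; AMC fluorescence increase over 60 s gives rate.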
Cruzain inh Det – cruzain (T. cruzi) inhibition with detergent. 0.43% of 200,000 active. purified cruzain, Z-FR-AMC fluorescence, 0.01% Triton. AID 1478. Potency, µM, for the others: max response, negative = inhibition, hits mostly inhibitors. P25779;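 further: plate controls were neutral wells for no effect and buffer without enzyme for full effect; nearly all actives have a fitted effect of over 40% in size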
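Cruzain (1.5 nM) preincubated 15 min at RT with compound in 100 mM sodium acetate pH 5.5, 5 mM DTT, 0.01% Triton X-100. Reaction started with 2 uM Z-FR-AMC; AMC fluorescence (ex 360/em 450 nm) change over 60 s gave rate.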
* hit, by the source's call; ? = inconclusive; ! = not confirmed by another sample. An excerpt weighted towards active compounds, which were near 2.4% of everything screened. The call rests on the fitted dose curve; in most records, active means well fitted curve in the direction sought with a large enough effect; inconclusive means small, poorly fitted or top-dose-only effect, or another doubt; inactive means no such curve, though single readings can be large; an effect the other way counts as inactive or inconclusive. Potency means the concentration at half of the fitted maximal effect.

SMILES	Cruzain inh noDet	Cruzain inh Det
CCc1ccc(C2=Nn3c(nnc3-c3cccs3)SC2)cc1	-8.2%	-9.8%
COc1ccccc1N/C(=N/c1nc(C)cc(C)n1)NC(C)=O	2.0%	3.0%
CCOc1ccc2nc(C)cc(Nc3ccccc3OCC)c2c1	9.9%	-11.4%
O=C(Nc1ccc(F)cc1)Nc1ccc(Cl)cn1	-18.2%	2.2%
CCC(CC)C(=O)Nc1cccc(-c2nc3cccnc3s2)c1C	8.4%	-1.6%
COCCCNC(=O)C(Cc1ccccc1)NS(=O)(=O)c1ccc2c(c1)c(=O)n(C)c(=O)n2C (stereo not drawn)	-8.1%	1.4%
COc1cc2c(cc1NC(=O)COc1ccccc1OC)oc1ccccc12	-21.0%	9.1%
CCOCCCn1c(SCC(=O)NCc2ccco2)nc2c(sc3ccccc32)c1=O	-4.0%	-3.4%
CC(C)c1ccc(NC(=O)c2cc3c(s2)-c2ccccc2SC3)cc1	10µM*	-4.1%
COC(=O)c1ccc(OCC2c3cc(OC)c(OC)cc3CCN2C(=O)C(C)C)cc1 (stereo not drawn)	?	-0.9%
FC(F)(F)c1cccc(-c2nc3nc(Cl)c(Cl)nc3[nH]2)c1	-13.1%	-5.0%
COCCNC(=O)Nc1cc(C(=O)NCc2ccc(C(C)C)cc2)ccc1N1CCCC1	?	-6.9%
CCc1ccccc1NC(=O)Nc1cc(C(=O)NCc2ccccc2OC)ccc1N1CCCC1	-7.0%	-0.5%
CC(CNC(=O)CCCn1c(=O)c2cccn2c2ccc(F)cc21)c1ccccc1 (stereo not drawn)	15.8µM*	-3.3%
COc1cc(NC(=O)c2nn(C)c3c2COc2ccccc2-3)cc(OC)c1OC	2.5%	-1.6%
COCCn1c(=O)c(-c2ccc(Cl)cc2)nc2cnc(N(C)C)nc21	-8.0%	-0.7%
COc1ccccc1Nc1sc(C(=O)c2ccc3c(c2)OCO3)c(N)c1S(=O)(=O)c1ccccc1	7.94µM*	-3.5%
Fc1ccc2[nH]c3c(NCCN4CCOCC4)ncnc3c2c1	20µM*	?
O=C(O)c1cc2c(s1)-c1ccccc1CC2	-4.0%	-0.6%
CC(=O)Oc1ccc(C(=O)[C@H]2[C@H]3C(=O)N(c4ccc5ccccc5c4)C(=O)[C@H]3[C@@H]3C=CC=NN32)cc1	?	-1.6%
NCCCCCc1nnc(SCC(=O)c2ccc(Cl)cc2)o1	-5.2%	-2.8%
COc1ccc(C)cc1NC(=O)c1ccc(N(C)S(C)(=O)=O)cc1	-5.0%	-9.4%
CCCCCCOC(=O)C1(O)CC2OC1(C)n1c3ccccc3c3c4c(c5c6ccccc6n2c5c31)C(=O)NC4 (stereo not drawn)	-15.9%	2.8%
O=C(CNC(=O)c1ccccc1)OCc1nc2ccccc2s1	12.6µM*	25.1µM*
CC(C)CCCC(C)C1CCC2C3CC=C4CC(O)CCC4(C)C3CCC12C (stereo not drawn)	-2.7%	0.7%
SMILES	Cruzain inh noDet	Cruzain inh Det
COc1cc(/C=C(\C#N)c2nc3ccccc3[nH]2)c([N+](=O)[O-])cc1OCc1ccccc1	31.6µM*	-5.2%
CCc1ccc(C2CC(=O)Nc3c2c(=O)n(C)c2ncnn32)cc1 (stereo not drawn)	3.2%	-0.2%
COc1cc2c(cc1NC(=O)COC(=O)C(CCSC)NC(=O)c1ccccc1Cl)oc1ccccc12 (stereo not drawn)	25.1µM*	?
O=C(Nc1nnc(CSCc2ccccc2F)s1)c1cccc([N+](=O)[O-])c1	?	-7.4%
CSCCC(NC(=O)c1ccccc1)C(=O)Nc1ccc(C)cc1 (stereo not drawn)	-17.9%	0.4%
O=C(CN1C(=O)/C(=C\c2ccc(F)cc2)Oc2ccccc21)NCc1ccco1	25.1µM*	25.1µM*
CC(=O)Nc1ccc(NC(=O)c2ccc3c(c2)N(Cc2cccc(Cl)c2)C(=O)c2ccccc2S3(=O)=O)cc1	-19.9%	-5.3%
COc1ccc(C(=O)Oc2ccc(=O)n(-c3ccccc3)n2)cc1	-9.5%	-11.4%
O=C(/C=C/NNC(=O)c1cccc(Br)c1)c1cccc(Br)c1	7.94µM*	-6.4%
COc1cccc(/C=N/NC(=O)c2ccc(CN3c4cccc5cccc(c45)S3(=O)=O)cc2)c1	20µM*	-5.9%
Cn1c(-c2ccc(-c3ccccc3)cc2)c[nH]c1=S	10µM*	-8.8%
COc1ccc(N2C(=O)CS(=O)(=O)C23C(=O)N(Cc2ccccc2)c2ccccc23)cc1 (stereo not drawn)	3.16µM*	-2.5%
Cc1ccc(CNC(=O)C(=O)NCC(c2cccs2)S(=O)(=O)c2ccccc2)cc1 (stereo not drawn)	-12.9%	-0.2%
CCS(=O)(=O)N1Cc2ccccc2CC1C(=O)Nc1nccs1 (stereo not drawn)	-4.6%	6.7%
CN1CCN(c2ncc3nc(CCc4ccccc4)c(=O)n(C4CC4)c3n2)CC1	-0.4%	-2.9%
Cc1ccc2nc(C3CCCN(C(=S)Nc4cccc(C)c4C)C3)[nH]c2c1 (stereo not drawn)	15.8µM*	14.1µM*
O=C1CCSc2cccc3cccc(c23)N1	-6.7%	-4.2%
COCCNC(=O)CSc1nc2cc3c(cc2c(=O)n1CCCC(=O)NCc1ccc2c(c1)OCO2)OCO3	7.9%	1.8%
Cc1cccc(CNC(=O)CN2C(=O)CSc3c2c(C)nn3-c2ccccc2)c1	1.5%	-2.6%
CC(Cc1ccccc1)C(=O)NCC1CC1 (stereo not drawn)	-1.9%	2.4%
Cc1ccc(C)c(NC(=O)C(Sc2nc3ccccc3c(=O)n2CC(C)C)c2ccccc2)c1 (stereo not drawn)	20µM*	-0.6%
COc1ccc(/C=N/N=C2/NC(=O)C(c3ccccc3)(c3ccccc3)S2)cc1	3.16µM*	-2.1%
Cc1cccc(N(CC(=O)NC(C)c2ccccc2)S(=O)(=O)c2ccccc2)c1C (stereo not drawn)	3.0%	-4.6%
C[C@]12CCC(=O)C=C1CCC1C3CC[C@](O)(C(=O)CO)[C@@]3(C)CC3OC312 (stereo partly drawn)	-1.5%	0.9%
CCOc1ccc(S(=O)(=O)N2CCc3ccccc3C2)cc1	-14.7%	-0.1%
SMILES	Cruzain inh noDet	Cruzain inh Det
Cc1ccc2c(=O)cc(C(=O)Nc3ccc(S(=O)(=O)Nc4onc(C)c4C)cc3)oc2c1C	?	-4.0%
Cn1c(Oc2ccccc2)nc2c1c(=O)n(Cc1ccc(Cl)cc1Cl)c(=O)n2C	-1.6%	-1.3%
CC(C)Sc1nnc([C@@H](N)Cc2c[nH]c3ccccc23)o1	6.9%	-2.0%
O=c1c2[nH]c3ccc(F)cc3c2ncn1CCCN1CCOCC1	-2.1%	1.3%
COc1nc(Oc2ccc(C(=O)O)cc2)nc(Oc2ccc(C(=O)O)cc2)n1	-6.9%	5.1%
Nc1ccc2nc(-c3cc(Cl)c(N)c(Cl)c3)[nH]c2c1	15.8µM*	?
CN(C)c1cccc(C(=O)OCc2cc(=O)oc3cc(O)ccc23)c1	-6.9%	-14.7%
Cc1cc(C(=O)CSc2nc3ccccc3[nH]2)c(C)n1Cc1ccco1	25.1µM*	-1.2%
Cc1cc2oc(=O)cc(-c3ccccc3)c2c(C)c1-c1ccc(F)c(Cl)c1	5.62µM*	0.6%
COc1ccc(-c2cn(-c3ccc(C)cc3)c(S(=O)(=O)CC(=O)Nc3ccccc3)n2)cc1	20µM*	-14.5%
